# According to the antibiotic and cytotoxicity screens of Wong et al. (2023):
# Among all 39,000 compounds or so, about 3,300 (8.5%) were called active. For the sample, actives were picked, then their nearest neighbours and some compounds at random.
# Test system: HepG2
# Assay: cytotoxicity call (relative viability < 0.9)
# Conditions: 10 µM
row,SMILES,cytotoxicity call
1,COc1ccc(S(=O)(=O)N(C)C[C@H]2OCCCC[C@H](C)Oc3ccc(NC(=O)Nc4ccc(F)cc4)cc3C(=O)N([C@@H](C)CO)C[C@H]2C)cc1,inactive
2,CCN(CC)CCNc1ccc(CO)c2sc3ccccc3c(=O)c12,active
3,CC(C)c1c(O)ccc2c1CCC1C(C)(C)CCCC21C (configuration not stated),inactive
4,COc1cccc2c1C(=O)c1c(O)c3c(c(O)c1C2=O)C[C@@](O)(C(=O)CO)C[C@@H]3O[C@H]1C[C@H](N)[C@@H](O)[C@H](C)O1,active
5,C[C@@H]1CN([C@@H](C)CO)C(=O)c2c(c3ccccc3n2C)-c2ccccc2CO[C@H]1CN(C)C(=O)c1cc(Cl)cc(Cl)c1,inactive
6,C[C@H](CO)N1C[C@H](C)[C@@H](CN(C)S(=O)(=O)c2cn(C)cn2)Oc2ccc(N(C)C)cc2CC1=O,inactive
7,NC1CCN(Cc2ccccc2)CC1,inactive
8,C[C@H](CO)N1C[C@H](C)[C@H](CN(C)C(=O)Nc2ccc(C(F)(F)F)cc2)OCCCC[C@H](C)Oc2ccc(NC(=O)c3ccncc3)cc2C1=O,inactive
9,COc1ccc(S(=O)(=O)Nc2ccc3c(c2)C(=O)N([C@H](C)CO)C[C@H](C)[C@H](CN(C)S(=O)(=O)c2ccc(C)cc2)O3)cc1,inactive
10,Cc1noc(C)c1NC(=O)Nc1ccc2c(c1)C(=O)N([C@H](C)CO)C[C@H](C)[C@H](CN(C)Cc1ccc(Cl)c(Cl)c1)OCCCC[C@H](C)O2,inactive
11,C[C@H]1CCCCO[C@H](CN(C)Cc2ccccc2)[C@@H](C)CN([C@@H](C)CO)C(=O)c2cc(NC(=O)Cc3ccccc3)ccc2O1,inactive
12,C[C@H](CO)N1C[C@H](C)[C@@H](CN(C)C(=O)Nc2ccc(C(F)(F)F)cc2)OCCCC[C@H](C)Oc2ccc(NS(=O)(=O)c3ccc(Cl)cc3)cc2C1=O,active
13,O=C(Nc1cccc([N+](=O)[O-])c1)C(=O)NC1CC1,inactive
14,C[C@@H]1CN([C@H](C)CO)C(=O)c2cc(NS(=O)(=O)c3ccc(F)cc3)ccc2O[C@H]1CN(C)Cc1ccc(Cl)c(Cl)c1,inactive
15,CCNC(=O)c1sc(C)nc1N,active
16,C[C@H](CO)N1C[C@H](C)[C@H](CN(C)C(=O)NC2CCCCC2)Oc2ccc(NC(=O)Nc3ccc(C(F)(F)F)cc3)cc2CC1=O,inactive
17,C[C@@H]1CCCCO[C@@H](CN(C)C(=O)Nc2cccc3ccccc23)[C@H](C)CN([C@H](C)CO)C(=O)c2cc(NC(=O)NC3CCCCC3)ccc2O1,inactive
18,Cc1ccc(S(=O)(=O)N(C)C[C@@H]2OCCCC[C@H](C)Oc3ccc(NC(=O)Nc4ccccc4)cc3C(=O)N([C@@H](C)CO)C[C@H]2C)cc1,inactive
19,Cc1noc(C)c1NC(=O)Nc1ccc2c(c1)C(=O)N([C@H](C)CO)C[C@H](C)[C@H](CN(C)C(=O)c1ccccc1)OCCCC[C@@H](C)O2,inactive
20,Fc1ccc(-c2nc3c4ccccc4c4ccccc4c3[nH]2)cc1,active
21,C[C@H](CO)N1C[C@H](C)[C@@H](CN(C)Cc2ccc(Oc3ccccc3)cc2)Oc2c(NC(=O)c3nc4ccccc4s3)cccc2C1=O,active
22,C[C@@H]1CN([C@H](C)CO)C(=O)Cc2cc(NS(=O)(=O)c3cn(C)cn3)ccc2O[C@H]1CN(C)Cc1ccc(C(=O)Nc2ccccc2N)cc1,inactive
23,O=C(C[C@@H]1CC[C@H]2[C@@H](COC[C@@H](O)CN2S(=O)(=O)c2cccc(Cl)c2)O1)NCc1ccc2c(c1)OCO2,inactive
24,C[C@@H]1CN([C@H](C)CO)C(=O)c2cc(NC(=O)Cc3cn(C)c4ccccc34)ccc2O[C@@H]1CN(C)Cc1ccc(Cl)c(Cl)c1,active

row,SMILES,cytotoxicity call
1,O=C(NCc1ccncc1)C(=O)NC[C@H]1OCCN1S(=O)(=O)c1ccc(F)cc1,inactive
2,COc1ccc(NC(=O)Nc2ccc3c(c2)C(=O)N([C@@H](C)CO)C[C@H](C)[C@H](CN(C)CC2CCCCC2)OCCCC[C@@H](C)O3)cc1,inactive
3,C[C@H]1CN([C@@H](C)CO)C(=O)c2cc(Br)cnc2O[C@@H]1CN(C)S(=O)(=O)c1cn(C)cn1,inactive
4,Cc1noc(C)c1S(=O)(=O)Nc1ccc2c(c1)C(=O)N([C@@H](C)CO)C[C@H](C)[C@@H](CN(C)S(=O)(=O)c1ccc(F)cc1)O2,inactive
5,C[C@@H]1CN([C@H](C)CO)C(=O)c2cc(NC(=O)Nc3ccc(F)cc3)ccc2O[C@@H](C)CCCCO[C@H]1CN(C)S(=O)(=O)c1ccccc1,inactive
6,c1cc2c(cc1-c1nn[nH]n1)OCO2,inactive
7,C[C@H](CO)N1C[C@H](C)[C@H](CN(C)C(=O)Nc2ccccc2)Oc2c(NC(=O)c3ccc(-c4nccs4)cc3)cccc2C1=O,inactive
8,C[C@H](CO)N1C[C@H](C)[C@H](CN(C)Cc2ccc(C(F)(F)F)cc2)OCCCC[C@H](C)Oc2ccc(NS(=O)(=O)c3cn(C)cn3)cc2C1=O,inactive
9,CCCNC(=O)N(C)C[C@H]1Oc2cc(C#Cc3ccccn3)ccc2S(=O)(=O)N([C@@H](C)CO)C[C@@H]1C,inactive
10,C[C@@H]1CN([C@@H](C)CO)C(=O)c2cccc(NC(=O)Nc3ccc(C(F)(F)F)cc3)c2O[C@@H]1CN(C)C(=O)Nc1ccccc1,inactive
11,Cc1cc(C)n(-c2nc(=O)cc(C)[nH]2)n1,inactive
12,C=CCN1C(=O)[C@]2(O[C@H](CCn3cc([C@H](O)c4ccccc4)nn3)[C@@H]([Si](C)(C)c3ccc(OC)cc3)[C@@H]2C)c2cc(N3C(=O)c4cccc5cccc3c45)ccc21,inactive
13,C=CC[C@@H](CC(=O)N[C@@H](CO)Cc1ccccc1)C(=O)NC[C@@H](OC(=O)[C@@H](CC=C)Cc1ccc(F)cc1)c1ccccc1,inactive
14,C[C@@H]1CN([C@H](C)CO)C(=O)c2cccc(NC(=O)Nc3cccc4ccccc34)c2O[C@@H]1CN(C)S(=O)(=O)c1ccccc1,inactive
15,C[C@@H]1CCCCO[C@@H](CN(C)S(=O)(=O)c2ccc(Cl)cc2)[C@@H](C)CN([C@H](C)CO)C(=O)c2cc(NC(=O)Nc3ccc4c(c3)OCO4)ccc2O1,inactive
16,COCC(=O)N(C)C[C@H]1Oc2cc(C#Cc3ccccc3)ccc2S(=O)(=O)N([C@@H](C)CO)C[C@@H]1C,inactive
17,C[C@H](CO)N1C[C@H](C)[C@H](CN(C)C(=O)Nc2ccccc2)Oc2ccc(NS(=O)(=O)c3cn(C)cn3)cc2C1=O,active
18,C[C@@H]1CCCCO[C@H](CN(C)C(=O)CCC(F)(F)F)[C@H](C)CN([C@H](C)CO)C(=O)c2cc(NS(=O)(=O)c3ccccc3)ccc2O1,inactive
19,COc1ccccc1NC(=O)N(C)C[C@H]1Oc2ncc(C#CCN(C)C)cc2C(=O)N([C@H](C)CO)C[C@@H]1C,inactive
20,C[C@@H]1CN([C@@H](C)CO)C(=O)c2cccc(NC(=O)C3CCOCC3)c2O[C@H]1CN(C)Cc1ccccc1,inactive
21,COCCNC(=O)[C@H]1[C@H](CO)[C@H]2Cn3c(cccc3=O)[C@@H]1N2S(=O)(=O)c1ccccc1C,inactive
22,C[C@@H]1CN([C@@H](C)CO)S(=O)(=O)c2ccc(C#CC3CC3)cc2O[C@H]1CN(C)Cc1ccc(F)cc1,inactive
23,C[C@@H]1CCCCO[C@H](CN(C)Cc2ccccc2)[C@H](C)CN([C@@H](C)CO)C(=O)c2cc(NC(=O)Nc3ccccc3)ccc2O1,inactive
